Reference: PubChem BioAssay AID504652 (National Center for Advancing Translational Sciences (NCATS), 2011)
The whole screen tested about 360,000 compounds, of which about 11,000 (3.1%) were called active. No stated cut-off is given here; in the data, active means activity change below about -30%; inactive means the rest. The list comes from a sample in which actives are over-represented; it also holds similar structures and randomly drawn compounds.

What follows are molecules tested against D(1A) dopamine receptor (Homo sapiens) (UniProt P21728) (assay: Antagonist of Human D 1 Dopamine Receptor: qHTS). Conditions: HEK293 TREx D1 cells, calcium flux, dopamine EC80; at 10 µM; active compounds read low.
D(1A) dopamine receptor (Homo sapiens), sequence (P21728 whole entry, looked up): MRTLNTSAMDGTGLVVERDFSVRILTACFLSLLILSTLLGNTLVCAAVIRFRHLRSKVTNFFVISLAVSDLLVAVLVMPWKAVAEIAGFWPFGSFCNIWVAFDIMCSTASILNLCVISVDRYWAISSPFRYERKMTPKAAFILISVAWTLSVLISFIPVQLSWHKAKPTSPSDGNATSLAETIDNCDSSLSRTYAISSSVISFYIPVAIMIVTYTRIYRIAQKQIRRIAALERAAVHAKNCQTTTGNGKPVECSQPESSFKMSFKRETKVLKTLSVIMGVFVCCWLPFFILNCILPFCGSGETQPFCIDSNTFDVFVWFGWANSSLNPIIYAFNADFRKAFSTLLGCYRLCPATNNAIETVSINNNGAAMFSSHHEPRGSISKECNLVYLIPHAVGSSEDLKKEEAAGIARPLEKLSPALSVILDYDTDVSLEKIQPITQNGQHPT
Procedure, shortened: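 Antagonism measured as reduced calcium response to an EC80 dopamine addition following 180 s compound pre-read; cells were inducible HEK293 Trex D1 plated overnight at 30 C, read kinetically at 1 cycle/sec.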
On the % scale 0 is the no-effect control and ±100 the full control effect.

Activity change, negative = inhibition, active:
CCS(=O)(=O)n1nc(-c2ccccc2)nc1SCc1ccccc1 -30.7%
Cc1ccc(-n2ncc3c(NCCCn4ccnc4)ncnc32)cc1Cl -30.7%
Cc1nc(CNS(=O)(=O)c2ccc(Oc3ccccc3)cc2)cs1 -42.6%
CN(Cc1ccccc1)c1ccc(-c2nc(-c3ccccc3)no2)cc1[N+](=O)[O-] -53.5%
Cc1cccc(NS(=O)(=O)c2ccc(-c3cnc(C4CC4)o3)cc2)c1 -44.9%
CCOc1ccc(N(CC(=O)NCCc2ccc(F)cc2)S(=O)(=O)c2ccccc2)cc1 -32.1%
COc1ccc(N(C)S(=O)(=O)c2ccc3c(c2)CC(C)N3C(=O)C2CC2)c(OC)c1 (stereo not drawn) -41.8%
CC(=O)Nc1ccc(NS(=O)(=O)c2cc(C)sc2C)cc1 -48.1%
CCN(CC)C(=O)CSc1nnc(-c2ccc(S(=O)(=O)NCc3ccccc3Cl)cc2)o1 -32.6%
COc1cc(OC)c(NC(=O)c2nc(-c3ccncc3)no2)cc1Cl -32.7%
Cc1cc(Cl)c(S(=O)(=O)Nc2ccc3c(c2)OCCO3)cc1OCC(N)=O -35.2%
CC1CN(C(=O)CCC(=O)NCCCN2CCC(Cc3ccccc3)CC2)c2cc(Cl)ccc2O1 (stereo not drawn) -43.5%
CCOC(=O)c1cn(CC)c2cc(F)c(F)cc2c1=O -74.1%
C#CCOCCOCCOCCNc1nc(N2CCN(C(=O)[C@H](CCC(=O)O)n3cc(C(N)CO)nn3)CC2)nc(N2CCN(C(=O)[C@H](CCCCN)n3cc(C(N)CC(C)C)nn3)CC2)n1 (stereo partly drawn) -32.3%
COc1ccc(OCC(=O)Nc2ccc(N3CCC(C)CC3)cc2)cc1 -33.3%
COc1ccc(NS(=O)(=O)c2ccc(Oc3c(C#N)cccc3C#N)cc2)cc1 -44.8%

Activity change, negative = inhibition, inactive:
Cc1ccc(Cn2c(CCCNC(=O)C3CCCCC3)nc3ccccc32)cc1 10.5%
CCOC(=O)CSc1nnc(NC(=O)c2cccc(S(=O)(=O)N3CCCC3)c2)s1 -6.95%
COc1ccc2c(C)cc(SCC(=O)NCC3CCCO3)nc2c1 (stereo not drawn) -21.4%
COc1ccc(CNC(=O)CCc2c(C)nn(-c3ccc(N4CCCC4)nn3)c2C)cc1 8.22%
Cc1cccc(CSc2nc3ccncc3n2Cc2ccc(C(=O)O)cc2)c1 14.5%
COc1ccc(CNC(=O)c2cc3c(s2)-c2ccccc2OC3)cc1 -24.1%
O=C1CCCc2cc(S(=O)(=O)N3CCCC(C(=O)NCc4ccccc4)C3)ccc2N1 (stereo not drawn) -3.91%
COc1ccc(-c2nc(SCC(=O)N3CCCCC3C)n[nH]2)cc1 (stereo not drawn) 9.65%
Cc1nc2nc(NCc3cccc(Br)c3)[nH]n2c(=O)c1Cc1ccccc1 -2.6%
Cc1cccc(NC(=O)Cn2nc(-c3ccc(Cl)cc3)c3ccccc3c2=O)c1 6.9%
CCc1ccc(Sc2cc(C(=O)NCCCOC(C)C)c3ccccc3n2)cc1 9.99%
Cc1n[nH]c(C)c1S(=O)(=O)N1CCCC(C(=O)NCC2COc3ccccc3O2)C1 (stereo not drawn) 4.33%
COc1cc2ccccc2cc1C(=O)Nc1ccc(S(=O)(=O)Nc2cc(C)on2)cc1 7.39%
N#Cc1c(NC(=O)C2CCCO2)sc2c1CCCCC2 (stereo not drawn) -19.1%
COc1cc(-n2c(C)nc3cc(C(=O)NCc4ccco4)ccc32)cc(OC)c1OC -14.8%
COc1ccc(C2Nc3ccccc3C(=O)N2Cc2ccccc2)cc1Cn1nnc2ccccc21 (stereo not drawn) 12.5%
COc1ccccc1CNS(=O)(=O)c1ccc(C)cc1 -13.9%
CCN(CC)S(=O)(=O)c1nnc(NC(=O)COc2ccccc2Cl)s1 1.29%
O=C(NNC(=O)c1ccc(-n2cncn2)c([N+](=O)[O-])c1)c1ccccc1 -5.21%
CC(OC(=O)CCCc1c[nH]c2ccccc12)C(=O)Nc1ccc(S(N)(=O)=O)cc1 (stereo not drawn) 8.67%
COc1ccccc1C(=O)NCCC(=O)NC(C)CCc1ccccc1 (stereo not drawn) -3.06%
CC(C)c1ccc(C2C(C(=O)c3ccco3)=C(O)C(=O)N2CC2CCCO2)cc1 (stereo not drawn) -6.37%
Cc1cccc(NC(=O)Cn2c(=O)n(Cc3ccccc3)c(=O)c3c(C)c(C)sc32)c1 -0.708%
Cc1ccc(S(=O)(=O)N(CC(=O)Nc2ccc(Cl)cc2Cl)c2ccccc2C)cc1 -14.7%
COc1cc(OC)c(OC)cc1/C=C/c1nc2ccccc2c(=O)n1-c1ccc(Br)c(C)c1 0.553%
CSc1ncccc1C(=O)Nc1ccc(C)cn1 25.9%
COc1ccc(NC(=O)CSc2nnc(-c3nnn(-c4ccc(F)cc4)c3C)o2)cc1 -7.41%
COc1ccc(-c2noc(CSc3nc4ccc(C)cc4[nH]3)n2)cc1 -1.27%
CCOc1cc(C(=O)NCCc2csc3nc(-c4ccc(C)cc4)nn23)cc(OCC)c1OCC 3.63%
CC(C)(C)OC(=O)N1CCC(c2c(C(=O)N3CCN(c4cccc(Cl)c4)CC3)cnn2-c2cccc(Cl)c2)CC1 -2.09%
CCCNC(=O)c1ccc2c(c1)ncn2-c1ccc(C)cc1C -21.9%
COc1ccc(C(=O)CCc2ccccc2O)c(OC)c1 -22.2%
CN1CCN(C(CNC(=O)c2ccccc2F)c2ccc3c(c2)OCO3)CC1 (stereo not drawn) 8.69%
O=CN1CCN(C(=O)c2ccc3c(c2)OCO3)CC1 11.7%
Cc1ccc2ncc(C(=O)Nc3ccc(OC(F)(F)F)cc3)c(=O)n2c1 0.312%
CCOc1ccc(CNC(=O)c2ccc(CS(=O)c3ccccc3)o2)cc1 (stereo not drawn) -7.56%
Cc1ccccc1CNC(=O)Cn1c(C)c2cnn(-c3ccccc3)c(=O)c2c1C -7.63%
Cc1ccc(NC(=S)NCCc2ccc(Cl)cc2)c(C)c1 22.5%
COc1cccc(NC(=O)CN(C)C(=O)c2ccccc2CCc2ccccc2)c1 3.89%
Cc1ccc(NC(=O)c2ccn(C(=O)Nc3ccccc3)n2)c(C)c1 4.19%
CC(CNc1ccc([N+](=O)[O-])cc1)NC(=O)c1ccccc1Br (stereo not drawn) -2.12%
O=C1OC(C(=O)Nc2cccc(Br)c2)Cc2ccccc21 (stereo not drawn) 3.01%
Cc1ccc2nsnc2c1NC(=O)c1ccccc1[N+](=O)[O-] 7.5%
Cc1onc(-c2ccc(F)cc2F)c1C(=O)Nc1cccc(C(F)(F)F)c1 -7.14%
CC1CCN(S(=O)(=O)c2ccc3c(ccn3CC(=O)O)c2)CC1 -15%
COc1ccc(C2/C(=C(/O)c3ccccc3)C(=O)C(=O)N2c2ncccn2)cc1OC (stereo not drawn) 2.93%
Cc1ccc(C2c3[nH]c4ccccc4c3CCN2C(=O)c2cccc(C)c2)cc1 (stereo not drawn) -0.549%
CC1=C(C(=O)OCc2ccc(C)cc2)C(c2ccccc2Cl)CC(=O)N1 (stereo not drawn) -1.32%
CCc1ccc(NC(=O)CSc2nc3c([nH]c4ccccc43)c(=O)n2-c2cccc(OC)c2)cc1 -24.8%
Cc1ccc(CSc2nc3cccnc3n2Cc2ccc(C(=O)NC3CC3)cc2)cc1 -0.852%
Cc1ccc(-c2nnc(Nc3ccc(OCC(N)=O)cc3)c3ccccc23)cc1S(=O)(=O)NCC1CCCO1 (stereo not drawn) -11.9%
CCOC(=O)N1CCN(CC(=O)Nc2ccc(F)cc2)CC1 4.05%
CCc1cccc(-n2nnc(-c3nsc(NC(=O)c4ccc(C)cc4)n3)c2C)c1 16.6%
COc1ccc(C(CNC(=O)COc2ccc([N+](=O)[O-])cc2)N2CCCCC2)cc1 (stereo not drawn) 6.98%
COC(=O)c1cc(NC(=O)c2sc3ccccc3c2Cl)cc(C(=O)OC)c1 5.62%
Nc1ncc(S(=O)(=O)Nc2ccc(OC(F)(F)F)cc2)cn1 18%
CCN(CC)CCNC(=O)CN1N=C(c2ccc(OC)cc2)CCC1=O 7.52%
Cc1ccc(-c2nc(SCc3ccc(Br)cc3)n3[nH]c(=O)cc3n2)cc1 -5.43%
Cc1ccccc1Nc1nn2c(=O)c3ccc(C(=O)NCCc4ccc(Cl)cc4)cc3nc2s1 -2.1%
COc1ccc(N2CCN(Cc3nc4c(c(=O)[nH]c(=O)n4C)n3Cc3ccc(Cl)cc3)CC2)cc1 -1.05%
CC(=O)c1cccc(NC(=O)c2nc(-c3ccccc3)n(-c3cccc(C)c3)n2)c1 -15.7%
CCOC(=O)c1ccc(NC(=O)CC2C(=O)N(c3cccc(OC)c3)C(=O)N2C2CCCCC2)cc1 (stereo not drawn) -8.12%
O=C(CSc1ncn[nH]1)Nc1ccnc2ccccc12 -18.5%
CC(=O)N1CCCc2cc(S(=O)(=O)Nc3ccc(Cl)cc3F)ccc21 -13.2%
Cc1ccc(NC(=O)c2cc(S(=O)(=O)NCCC3=CCCCC3)ccc2F)cc1C -29.8%
Cn1c(CNC(=O)c2ccccc2F)nnc1SCc1ccc(F)cc1 26.9%
CN(C)c1ccc(C=NCCc2ccc(S(N)(=O)=O)cc2)cc1 0.508%
Cc1ccc(C)c(S(=O)(=O)Nc2cc(C)on2)c1 -1.84%
O=C(CCl)Nc1cccc(CP(=O)(c2ccccc2)c2ccccc2)c1 11.8%
COC(=O)c1cccc(Cn2nnc3sc4c(c3c2=O)CCC(C(C)(C)C)C4)c1 (stereo not drawn) 7.77%
Cc1ccccc1OCc1ccc(-c2nc(C#N)c(N3CCCCC3)o2)o1 2.09%
Fc1ccccc1Cn1cnc(NC(=S)NCCc2ccccc2)n1 0.584%
